Assay [1] concerns the target Thyrotropin receptor (Homo sapiens) (UniProt P16473). The assay is described as follows: qHTS assay to identify small molecule agonists of the thyroid stimulating hormone receptor (TSHR) signaling pathway (AID 1224843; calls by dose curve; further: nearly all actives have a fitted effect of over 45% in size; further: potency means the concentration at half of the fitted maximal effect). In a few lines: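 TSHR-HEK293 cells in agonist mode, 30 min room-temperature step, then cAMP measured by competitive HTRF (cAMP-d2 with anti-cAMP cryptate) after 1 h at room temperature. Tested at 15 concentrations in triplicate.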

Assay [2] in a line: qHTS assay to identify small molecule agonists of the hypoxia (HIF-1) signaling pathway - cell viability counter screen (AID 1224844; calls by dose curve; further: nearly all actives have a fitted effect of over 50% in size). In a few lines:
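Multiplexed with the HRE beta-lactamase assay, this viability read used CellTiter-Glo luminescence (30 min, RT) on HRE-bla ME-180 cells treated 17 hrs with compounds in 0.5% dialyzed FBS medium.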

Assay [3] is described as follows: qHTS assay to identify small molecule agonists of H2AX (AID 1224845; active means well fitted activation curve with a large enough effect in the signal ratio in the repeat runs, not every such curve was filed as active; the % refers to the signal ratio). In a few lines: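 Wild-type CHO-K1 cells, plated overnight, exposed 3hr at 37C to 15 concentrations (0.76% DMSO final). Lysed, then HTRF anti-pH2AX (S139) cryptate and anti-H2AX-d2 antibodies, 24 hr room temperature; 665/620 nm emission read.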
A short description of assay [4]: qHTS assay to identify small molecule agonists of H2AX - cell viability counter screen (AID 1224847; calls by dose curve; further: top concentration of the series differs between compounds; nearly all actives have a fitted effect of over 30% in size). In a few lines: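 Cells plated first: CHO-K1, 1000 per well in 10% FBS medium, incubated overnight at 37C. Then 15-point compound titration added (final DMSO 0.76%) for 3 hr. Finally CellTiter-Glo added and luminescence read.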
A general note: In qHTS, concentration-response curves come from the screen itself.

The nature of assay [5]: A CellTox Green Cytotoxicity Assay to monitor cytotoxicity in HEK293 cells - 0 hour (AID 1224869). Further: nearly all actives have a fitted effect of over 50% in size. In a few lines:
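Seeding of HEK293 cells together with cytotoxicity dye preceded a 5 h incubation at 37 C/5% CO2. Test compounds in DMSO were then added and fluorescence monitored across 40 h.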

Assay [6] in a line: qHTS RealTime-Glo MT Cell Viability Assay in HepG2 cells - 24 hour (AID 1224867). Further: nearly all actives have a fitted effect of over 50% in size. In short, it runs like this:
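Real-time, nonlytic viability: 600 HepG2 cells/well mixed with NanoLuc enzyme plus prosubstrate; 5 h settle, compound (DMSO) added by pintool; luminescence monitored over 40 h at 37 C.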

Assay [7] in a line: qHTS RealTime-Glo MT Cell Viability Assay in HEK293 cells - 32 hour (AID 1224868). Further: nearly all actives have a fitted effect of over 50% in size. Further: potency means the concentration at half of the fitted maximal effect. In a few lines: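 Cells + reagent dispensed (600 cells/well, HEK293) → 5 h at 37 C/5% CO2 → 23 nL compound in DMSO pinned → 40 h at 37 C → luminescence read at 0, 8, 16, 24, 32, 40 h.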
Assay [8] in a line: qHTS assay to identify small molecule agonists of the estrogen related receptor (ERR) signaling pathway from Tox21 library (AID 1224849; calls by dose curve; further: nearly all actives have a fitted effect of over 15% in size). The following applies: ERR reporter cell line, ONE-Glo luciferase, 18 h; at 92.4 µM (top of the series) unless noted. In a few lines: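 Six hours post-seeding at 37 C/5% CO2, ERR cells receive DMSO-solubilised compounds; after 18 h at 37 C, ONE-Glo reagent is applied and luminescence recorded.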

Assay [9] can be described thus: qHTS assay to identify small molecule agonists of the hypoxia (HIF-1) signaling pathway (AID 1224846; active means well fitted activation curve with a large enough effect in the signal ratio in the repeat runs, not every such curve was filed as active; the % refers to the signal ratio). In a few lines: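 Hypoxia-pathway activation was scored as increased beta-lactamase from an HRE-controlled reporter in ME-180 cells; plated at 2,000 cells per well with 0.5% dialyzed FBS, they were exposed 17 hrs to compounds and then given CCF4-AM.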
The nature of assay [10]: qHTS assay to identify small molecule antagonists of the estrogen related receptor (ERR) signaling pathway from Tox21 library (AID 1224848). Further: nearly all actives have a fitted effect of over 50% in size. In short, it runs like this:
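ERR reporter cell line (from NTP) seeded 2,000 cells/well, rested 6 h at 37 C/5% CO2, then pin-dosed with compounds in DMSO. After 18 h at 37 C, ONE-Glo added; luminescence read after 30 min at room temperature.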

“And” between values parts separate entries of the source, which are not always exact repeats. Equal entries are not always repeated. A number with no mark means an inactive call. Records with an inconclusive call do not appear. The source made the active and inactive calls. Unless noted, the call rests on the fitted dose curve; in most records, active means well fitted curve in the direction sought with a large enough effect in the repeat runs; inconclusive means weak or mixed curves; inactive means no such curve, though single readings can be large; an effect the other way counts as inactive or inconclusive.
On the % scale 0 is the no-effect control and ±100 the full control effect.

Thyrotropin receptor (Homo sapiens), sequence (P16473 whole entry, looked up): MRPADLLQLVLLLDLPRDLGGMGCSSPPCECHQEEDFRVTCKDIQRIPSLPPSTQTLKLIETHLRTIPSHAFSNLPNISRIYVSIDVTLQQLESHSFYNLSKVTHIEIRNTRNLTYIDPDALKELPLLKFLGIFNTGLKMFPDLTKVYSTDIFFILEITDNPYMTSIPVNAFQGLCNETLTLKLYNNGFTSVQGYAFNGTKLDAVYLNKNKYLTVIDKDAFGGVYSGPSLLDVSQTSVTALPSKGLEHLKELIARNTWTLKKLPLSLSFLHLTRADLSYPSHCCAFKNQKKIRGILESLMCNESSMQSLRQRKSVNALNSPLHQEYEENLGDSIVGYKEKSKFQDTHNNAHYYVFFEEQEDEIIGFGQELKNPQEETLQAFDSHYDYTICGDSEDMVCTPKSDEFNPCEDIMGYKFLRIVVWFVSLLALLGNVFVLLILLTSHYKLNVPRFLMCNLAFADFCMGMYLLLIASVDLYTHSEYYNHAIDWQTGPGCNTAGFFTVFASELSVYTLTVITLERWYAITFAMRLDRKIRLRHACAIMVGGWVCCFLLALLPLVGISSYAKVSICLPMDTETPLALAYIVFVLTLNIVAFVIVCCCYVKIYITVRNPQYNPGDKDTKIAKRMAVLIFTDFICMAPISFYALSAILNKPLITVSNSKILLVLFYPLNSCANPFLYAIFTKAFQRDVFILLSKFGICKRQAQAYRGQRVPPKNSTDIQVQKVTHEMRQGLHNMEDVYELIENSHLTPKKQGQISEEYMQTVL

Turning to `Nc1nc2c(ncn2COC(CO)CO)c(=O)[nH]1`, the Potency entry in assay [1], in assay [2], in [4] and in assay [5] was “inactive” each time. In addition, in [3], the compound was called inactive.
Turning to `CCN1CCC[C@H]1CNC(=O)c1cc(S(N)(=O)=O)ccc1OC`, the Potency result in assay [1], in assay [2], in assay [4], in assay [6], in [7] and in assay [5] was “inactive” each time. Also, the call in assay [3] was inactive.
For the compound `CCOC(=O)Nc1ccc(NCc2ccc(F)cc2)nc1N`, the Potency entry in assay [1], in assay [2], in assay [4], in assay [6], in [7] and in assay [5] was “inactive” in each case. For the same compound, the compound was called inactive in assay [3]. Moreover, in [8], the activity change, positive = activation was -17.8% [at 42.5 µM].
With `COc1ccccc1OCC(O)CN1CCN(CC(=O)Nc2c(C)cccc2C)CC1` (stereo not drawn), the Potency result in [1], in [2], in assay [4], in assay [6] and in assay [5] was “inactive” each time. Besides, the compound was classed as inactive in assay [3].
In the case of `CC(C)NCC(O)c1ccc(NS(C)(=O)=O)cc1` (stereo not drawn), the Potency entry in assay [1], in [2], in assay [4], in assay [6], in [7] and in assay [5] was “inactive” throughout. In addition, the call in [3] was inactive.
Take `c1ccc([C@H]2CN3CCSC3=N2)cc1`: the Potency entry in assay [1], in assay [2], in [6], in [7] and in [5] was “inactive” throughout. Also, the call in assay [3] was inactive.
Turning to `COc1ccc(CCN(C)CCCC(C#N)(c2cc(OC)c(OC)c(OC)c2)C(C)C)cc1OC` (stereo not drawn), the Potency in assay [1] was 2.11 µM (active); in [7] it was 21.3 µM (active). The Potency entry in assay [2], in assay [4], in assay [6] and in assay [5] was “inactive” in each case. Besides, the call in [3] was inactive.
With `NCCc1cnc[nH]1`, the Potency entry in [1], in [2], in [4], in assay [6] and in assay [5] was “inactive” in each case. Besides, the compound was classed as inactive in assay [3].
Consider `CCOC(=O)c1c(C)n(C)c2ccc(O)cc12`, for which the Potency result in [1], in assay [2], in assay [10], in assay [6], in assay [7] and in [5] was “inactive” throughout. Also, the compound was called inactive in assay [9]. In addition, in assay [8], the activity change, positive = activation was -9.16% [at 42.5 µM].
With `NC(=O)c1ccc(N)cc1`, the Potency result in [2], in assay [4], in assay [10], in [6], in assay [7] and in assay [5] was “inactive” each time. In addition, the result in [3] and in [9] was inactive. In addition, the activity change, positive = activation in assay [8] was 8.51%.
`NS(=O)(=O)c1cc2c(cc1Cl)NC(C1CC3C=CC1C3)NS2(=O)=O` (stereo not drawn): the Potency entry in [2], in assay [4], in [6], in [7] and in assay [5] was “inactive” each time. In assay [3], the call was inactive.
In the case of `CC(C[N+](C)(C)C)OC(N)=O` (stereo not drawn), the Potency result in assay [2], in [4], in assay [10], in [6], in assay [7] and in assay [5] was “inactive” throughout. Moreover, the outcome in assay [3] was inactive. The activity change, positive = activation in [8] was 3.25% [at 42.5 µM].
Turning to `Cc1c(O)cccc1O`, the Potency result in assay [2], in [10], in [6], in assay [7] and in assay [5] was “inactive” in each case. Also, the call in assay [3] and in assay [9] was inactive. Besides, the activity change, positive = activation in assay [8] is 2.02%.
For the compound `CC/C=C\CC/C=C/CO`, the Potency entry in [2], in assay [4], in assay [10], in [6], in [7] and in assay [5] was “inactive” each time. For the same compound, the compound was called inactive in assay [3] and in [9]. In addition, the activity change, positive = activation in assay [8] is 5.28%.
For the compound `O=Cc1cccc([N+](=O)[O-])c1`, the Potency result in assay [2], in assay [4], in assay [10], in assay [6], in assay [7] and in [5] was “inactive” each time. Moreover, the outcome in assay [3] and in assay [9] was inactive. Moreover, in assay [8], the activity change, positive = activation is -4.24%.
Consider `COc1ccc2c(c1)CCCC2=O`, for which the Potency result in [2], in assay [10], in assay [6], in assay [7] and in assay [5] was “inactive” throughout. Moreover, the compound was called inactive in [3] and in assay [9]. Further, in assay [8], the activity change, positive = activation is 4.85% [at 42.5 µM].
As for `O=c1cc(-c2ccccc2)oc2ccccc12`, the Potency result in assay [2], in assay [6] and in assay [5] was “inactive” throughout. In addition, the result in [9] was inactive. Moreover, the Potency in assay [7] was 15.5 µM (active) and 6.88 µM (active).
For the compound `CCCCCOC(=O)CCCCC`, the Potency result in [2], in assay [10], in assay [6], in assay [7] and in assay [5] was “inactive” throughout. For the same compound, the result in assay [3] and in assay [9] was inactive. The activity change, positive = activation in assay [8] is 0.374%.
In the case of `CCOC(=O)c1ccc(C)cc1`, the Potency result in assay [2], in assay [4], in assay [10], in assay [6], in [7] and in assay [5] was “inactive” each time. Besides, the outcome in [3] and in assay [9] was inactive. For the same compound, the activity change, positive = activation in assay [8] is 4.47%.
On to `OC(CCN1CCCCC1)(c1ccccc1)C1CC2C=CC1C2` (stereo not drawn), for which the Potency entry in assay [2], in assay [4], in [6], in [7] and in assay [5] was “inactive” in each case. The outcome in [3] and in assay [9] was inactive.
As to `COC(=O)c1ccc(C)cc1C1=NC(C)(C(C)C)C(=O)N1` (stereo not drawn), the Potency result in assay [2], in [10], in assay [6], in [7] and in [5] was “inactive” each time. Moreover, the result in assay [3] and in [9] was inactive. Besides, in [8], the activity change, positive = activation was 4.81%.
In the case of `CCCCCCOC(=O)CCCCC(=O)OCCCCCC`, the Potency result in [2], in assay [4], in assay [10], in [6], in [7] and in assay [5] was “inactive” each time. Further, the compound was classed as inactive in [3] and in [9]. Also, the activity change, positive = activation in assay [8] is 5.81%.

The values above are taken from PubChem BioAssay (Tox21).
